Compound activity deposited in PubChem by National Center for Advancing Translational Sciences (NCATS).
HTT prom inh: inhibitors of huntingtin promoter activity; HEK293 HTT promoter firefly luciferase reporter, 24 h; Potency, µM (doses to about 57.5 µM), without a hit: top-dose activity change, negative = inhibition, hits mostly inhibitors; 48,000 compounds, 0.93% hits; AID 1508623; also: potency is read from the fitted curve at half-maximal effect; nearly all actives have a fitted effect of over 50% in size
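Luminescence was read after Dual-Glo reagent and a 10 min room-temperature incubation. Values were normalized to vehicle (0% activity) and zero RLU (-100% activity). Reporter HEK293 cells had been exposed to compounds (up to 57.5 uM final) for 24 h.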
PMP22 txn prim: PMP22 gene transcription modulation; S16 Pmp22-F2sN Schwann cells, FLuc/NLuc coincidence luminescence, 24 h; Potency, µM (top dose mostly 57.5 µM), inactives show at the top dose activity change, negative = inhibition, hits mostly inhibitors; 43,000 compounds, 2% hits; active = clear falling dose curves in both reporters; inconclusive = both reporters move, but less clearly or upward; inactive = either reporter flat; the % is the NLuc reporter signal; also: potency is read from the fitted curve at half-maximal effect; % is scaled to controls: 0 for no effect and ±100 for the full control effect
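Luminescent read-out of sequential FLuc and NLuc signals from a reporter embedded in the Pmp22 3' UTR of S16 Schwann cells, taken after 24 h compound exposure at 37C; compounds reducing both signals score as inhibitors of expression.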
HTT-AS act: activators of huntingtin-antisense promoter activity | Potency, µM (series often up to 57.5 µM), inactives show top-dose activity change, positive = activation, most hits filed as activators | HEK293 HTT-AS promoter firefly luciferase reporter, 24 h; response scale: percent change from vehicle, -100% = no light | 48,000 compounds, 0.24% hits | AID 1508624; also: potency is read from the fitted curve at half-maximal effect; nearly all actives have a fitted effect of over 55% in size
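HEK293 cells carrying firefly luciferase reporters were seeded at 2,500 per well in Opti-MEM and cultured for 24 h. They were then treated with compounds at up to 57.5 uM final for 24 h at 37 degrees C before Dual-Glo luminescence readout.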
FH mod: Identification of activators of human fumarate hydratase by quantitative high-throughput screening | Fumarate hydratase, mitochondrial (Homo sapiens), P07954 | FH coupled MDH/diaphorase resazurin fluorescence, 15 min | Potency, µM (top dose mostly 79.9 µM), for the others: top-dose activity change, negative = inhibition, usual class: inhibitors | 54,000 compounds, 0.22% hits; also: potency is read from the fitted curve at half-maximal effect; % is scaled to controls: 0 for no effect and ±100 for the full control effect; the screen sought activators but most active calls are inhibition curves; nearly all actives have a fitted effect of over 45% in size
Target sequence (P07954 whole entry, looked up): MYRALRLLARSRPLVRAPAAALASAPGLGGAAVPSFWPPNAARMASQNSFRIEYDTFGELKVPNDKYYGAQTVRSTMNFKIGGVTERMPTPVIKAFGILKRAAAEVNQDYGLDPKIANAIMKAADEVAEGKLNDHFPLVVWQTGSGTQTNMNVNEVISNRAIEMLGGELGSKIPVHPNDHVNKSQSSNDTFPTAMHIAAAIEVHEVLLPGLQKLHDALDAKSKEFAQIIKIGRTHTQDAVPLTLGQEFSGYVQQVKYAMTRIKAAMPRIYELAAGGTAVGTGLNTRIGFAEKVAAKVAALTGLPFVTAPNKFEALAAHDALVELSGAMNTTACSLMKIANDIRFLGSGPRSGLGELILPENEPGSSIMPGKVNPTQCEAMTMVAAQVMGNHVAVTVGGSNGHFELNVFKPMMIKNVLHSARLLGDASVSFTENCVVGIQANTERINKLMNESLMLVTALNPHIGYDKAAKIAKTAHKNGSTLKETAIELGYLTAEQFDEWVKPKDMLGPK
S16 F2sN tox: S16 Schwann cell cytotoxicity | 43,000 compounds, 0.48% hits | Potency, µM (titrated, usually from 57.5 µM), inactives show at the highest dose activity change, negative = cytotoxicity, most hits filed as cytotoxic | S16 Pmp22-F2sN Schwann cells viability, CellTiter-Glo, 24 h | AID 1508642; also: potency is read from the fitted curve at half-maximal effect; % is scaled to controls: 0 for no effect and ±100 for the full control effect; nearly all actives have a fitted effect of over 65% in size
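Seed 500-1,000 S16 Pmp22-F2sN cells per well in phenol-red-free DMEM with 10% heat-inactivated FBS; pin-add 23 nL compound; incubate 24 h at 37C; add CellTiter-Glo, wait 15 min protected from light; read luminescence.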
pS6 MEF inh: inhibitors of mTORC1 signaling in Tsc2-/- p53-/- MEF cells. Potency, µM (top dose mostly 38.3 µM), inactives show top-dose activity change, negative = inhibition, hits mostly inhibitors. AID 493208. 44,000 compounds, 0.78% hits. Tsc2-/- p53-/- MEF, phospho-rpS6 immunofluorescence/PI, 24 h;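 also: potency is read from the fitted curve at half-maximal effect; plate controls were DMSO for no effect and rapamycin for full effect; nearly all actives have a fitted effect of over 50% in size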
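Read-out: phospho-S6 Alexa-488 intensity over PI intensity per well, scored as % active cells using thresholds from rapamycin (7.5 nM) and DMSO controls. Tsc2-/-, p53-/- MEFs exposed to compound for 24 h; PI cell count recorded as viability.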
NLuc sat counter: counter-screen for PMP22 expression modulators: NanoLuc inhibition, saturating substrate; shares compounds with PMP22 txn prim; Secreted NLuc enzyme (filtered S16 cell medium), Nano-Glo luminescence; Potency, µM (series often up to 57.5 µM), inactives show at the highest dose activity change, negative = inhibition, usual class: inhibitors; 690 compounds, 4% hits; AID 1508638; also: potency is read from the fitted curve at half-maximal effect; % is scaled to controls: 0 for no effect and ±100 for the full control effect
NLuc Km ctr: NanoLuc inhibition at Km substrate, PMP22 artifact check; Potency, µM (top dose mostly 57.5 µM), for inactives: at the top dose activity change, negative = inhibition, actives largely listed as inhibitors; secreted NLuc enzyme, coelenterazine luminescence, Km conditions; 690 compounds, 5% hits; shares compounds with PMP22 txn prim; AID 1508639; also: potency is read from the fitted curve at half-maximal effect; % is scaled to controls: 0 for no effect and ±100 for the full control effect
FLuc ctr PMP22: counter-screen for PMP22 expression modulators: firefly luciferase inhibition | shares compounds with PMP22 txn prim | purified P. pyralis FLuc, luminescence, 10 min | Potency, µM (highest dose often 57.5 µM), without a hit: at the highest dose activity, negative = inhibition, actives largely listed as inhibitors | 690 tested, under 10 active; also: % of control where 0% means no effect
S16 F2sN tox cnf: confirmation of cytotoxicity in S16 Pmp22-F2sN Schwann cells (luciferase reporters placed in the Pmp22 gene). Potency, µM (series often up to 57.5 µM), inactives show at the highest dose activity change, negative = viability loss, most hits filed as cytotoxic. S16 Schwann cells viability, CellTiter-Glo ATP luminescence, 24 h. 690 compounds, 7% hits. AID 1508641. shares compounds with PMP22 txn prim; also: potency is read from the fitted curve at half-maximal effect; % is scaled to controls: 0 for no effect and ±100 for the full control effect
PMP22 txn conf: confirmation of modulators of PMP22 gene transcription in S16 cells. shares compounds with PMP22 txn prim. S16 Schwann cells Pmp22-F2sN, dual luciferase, 24 h. Potency, µM (highest dose often 57.5 µM), inactives show at the top dose activity change, negative = inhibition, hits mostly inhibitors. 690 compounds, 22% hits; active = clear falling dose curves in both reporters; inconclusive = both reporters move, but less clearly or upward; inactive = either reporter flat; the % is the FLuc reporter signal; also: potency is read from the fitted curve at half-maximal effect
Active calls of the source: *; ? = inconclusive; · = no result shown; [ ] = remark or other dose. Compounds with a hit are over-represented: about 3.3% of the library has one in this group of screens. Unless noted, calls follow the shape of the dose curve; as a rule, active = well fitted curve in the direction sought with a large enough effect; inconclusive = small, poorly fitted or top-dose-only effect, or another doubt; inactive = no such curve, though single readings can be large; an effect the other way counts as inactive or inconclusive.

SMILES	HTT prom inh	PMP22 txn prim	HTT-AS act	FH mod	S16 F2sN tox	pS6 MEF inh	NLuc sat counter	NLuc Km ctr	FLuc ctr PMP22	S16 F2sN tox cnf	PMP22 txn conf
Cc1ccc(-n2c(/C=C\c3ccc(F)c(F)c3)nc3ccccc3c2=O)c(C)c1	7.1µM*	8.9µM*	-32%	5%	?	6%	-3%	-3%	2%	-6%	?
CC12CCC3C(C1)c1c(cc(O)c(C(=O)c4ccccc4)c1OC3(C)C)O2 (stereo not drawn)	·	·	·	-2%[53.3 µM]	·	·	·	·	·	·	·
CCCCOc1ccc(CN2C(=O)C(=O)c3cc(C)ccc32)cc1OC	-30%	8.8µM*	-2%	6%	?	?	-16%	-1%	-2%	-7%	?
CC[C@@H](C)[C@H]1C(=O)O[C@H](C(C)C)C(=O)N(C)[C@@H]([C@@H](C)CC)C(=O)O[C@H](C(C)C)C(=O)N(C)[C@@H]([C@H](C)CC)C(=O)O[C@H](C(C)C)C(=O)N1C	·	·	·	-1%[20.6 µM]	·	·	·	·	·	·	·
CCOc1ccc(NC(=O)CSc2oc(-c3ccccc3)nc2S(=O)(=O)c2ccc(Cl)cc2)cc1	2%	10µM*	-7%	2%	6%	?	?	?	3%	?	19µM*
O=C(COc1ccc(Cl)cc1)Nc1ccc(Cl)cc1C(=O)c1ccccc1	2%	3%	-4%	-13%	-3%	3%	·	·	·	·	·
